Experimental findings from PubChem BioAssay AID777 (Sanford-Burnham Center for Chemical Genomics, 2007) are described below.

Among all 96,000 compounds or so, about 19,000 (20%) were called active.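 The calls were made as follows: active = blocking of liver enzyme CYP2C9 beyond about 50% at 5 µM (limit read from the data); inactive = the rest.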 A selection follows.

Sequence of Cytochrome P450 2C9 (Homo sapiens) (P11712 whole entry, looked up): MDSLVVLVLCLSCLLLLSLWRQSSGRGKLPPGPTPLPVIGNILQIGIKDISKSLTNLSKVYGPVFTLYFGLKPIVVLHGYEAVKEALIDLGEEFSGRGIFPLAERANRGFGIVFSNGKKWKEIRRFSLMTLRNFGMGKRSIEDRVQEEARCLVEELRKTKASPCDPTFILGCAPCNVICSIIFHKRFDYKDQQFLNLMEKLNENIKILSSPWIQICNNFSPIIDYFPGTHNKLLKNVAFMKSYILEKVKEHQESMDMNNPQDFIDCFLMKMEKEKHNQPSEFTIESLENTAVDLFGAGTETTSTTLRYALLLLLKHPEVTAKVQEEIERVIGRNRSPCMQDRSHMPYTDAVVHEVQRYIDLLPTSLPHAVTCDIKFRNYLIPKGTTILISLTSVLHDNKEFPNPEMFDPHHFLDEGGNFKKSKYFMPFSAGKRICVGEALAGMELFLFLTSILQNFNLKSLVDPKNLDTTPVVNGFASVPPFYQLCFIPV

The experiment addresses Cytochrome P450 2C9 (Homo sapiens) (UniProt P11712). Kind of experiment: blockers of cytochrome P450 2C9 activity – biochemical, luminescence, ADME assay, primary screen (AID 777). The following applies: CYP2C9 Supersomes, luciferin-H conversion, at 5 µM, hits give high values.
Take `CSc1ccccc1C(=O)Nc1cccc(C(C)=O)c1`: the inhibition is 27.8% (inactive). As to `COc1ccc2[nH]c(C)c(CCN(Cc3cccs3)C(=S)Nc3ccccc3OC)c2c1`, the inhibition was 43.2% (inactive). The same measure for `CCOC(=O)c1nc(N)sc1C(=O)OCC`: 4.2% (inactive). On to `CCCn1c(=NC(C)=O)c(C(=O)OCC)cc2c(=O)n3ccccc3nc21`, for which the inhibition was 17.1% (inactive). The figure for `CN(CCO)Cc1csc2ccc(Br)cc12` is -22.8% (inactive).

As for `CCN(CC)S(=O)(=O)c1ccc2[nH]cc(C(=O)NCCc3ccccc3)c(=O)c2c1`, the inhibition is 22.4% (inactive). The same measure for `C=CCNc1ncnc2ccc(Br)cc12`: -10.3% (inactive); for `COC(=O)C1C(=O)NCC1c1ccc(C)cc1` (configuration not stated): 17.3% (inactive); for `COc1ccc(-c2c(C(C)=O)c(C)nc3sc4c(=O)n(-c5ccc(C)cc5)nnc4c23)cc1`: 85.6% (active). The figure for `COc1cc(Cl)c(C)cc1NC(=O)CSc1nnc(-c2ccco2)n1CC(C)C` is 82.6% (active). The figure for `Nc1nonc1C(=O)NCCc1ccccc1` is -8.7% (inactive); for `Cc1cc(-c2ccccc2)nc(N2CCC(C(=O)NC34CC5CC(CC(C5)C3)C4)CC2)n1` it is 11.4% (inactive).

Take `CO/N=C(/CS(=O)(=O)c1ccc(Br)cc1)c1ccc(OC)cc1`: the inhibition was 91.6% (active). The figure for `Cc1ccc(C(=O)N2CCCC2)c(F)c1F` is 6.3% (inactive); for `COC(=O)Nc1c(C)n(C)n(-c2ccccc2)c1=O` it is -15.1% (inactive). Regarding `COc1ccccc1C(=O)C(O)c1ccccc1OC` (configuration not stated), the inhibition was -2.8% (inactive). As to `O=C(Nc1ccc(N2CCN(C(=O)c3ccccc3)CC2)c(Cl)c1)c1cccnc1`, the inhibition was 31.6% (inactive). The same measure for `Cc1ccc(NC(=O)CN(C)S(=O)(=O)c2cnc[nH]2)cc1C`: 93.7% (active); for `CCOC(=O)COc1ccc(Cl)cc1C1NC(=O)NC(C)=C1C(C)=O` (configuration not stated): 44.9% (inactive); for `O=C(Nc1ccccc1)N1CCN(Cc2ccccc2)CC1`: 14.6% (inactive).

For `CC(C)(C)NC(=O)NC(=O)COC(=O)CCC1CCCCC1`, the inhibition was 11.7% (inactive). The figure for `CC(=O)Nc1ccc(S(=O)(=O)N2CCN(CCCOc3cc(C)ccc3C)CC2)cc1` is 83.6% (active).

As for `COc1cccc(C(CC(=O)NCCN2CCOCC2)NS(=O)(=O)c2ccc(C)cc2)c1OC` (configuration not stated), the inhibition was -7.3% (inactive). Turning to `Cc1ccc(N(CC(O)CN2CCCC2)S(=O)(=O)c2ccccc2)cc1` (configuration not stated), the inhibition is 27.2% (inactive). The same measure for `FC(F)(F)c1cnc(Oc2ccccc2-c2nnc(-c3ccc(Cl)cc3)o2)c(Cl)c1`: 81.1% (active); for `C=CCn1c(CSc2nc3ccccc3s2)nnc1SCC(=O)NCc1ccco1`: 24.7% (inactive). The figure for `FC(F)(F)c1ccc2nnc(-c3c(Cl)cccc3Cl)n2c1` is 25.7% (inactive). Turning to `Cc1nc2nc(C)c(CCC(=O)N3CCN(c4ccccc4)CC3)c(C)n2n1`, the inhibition is 0.9% (inactive). Consider `Cn1nc(-c2ccccc2)c(CSc2cccc(Cl)c2)c1Cl`, for which the inhibition was 44.7% (inactive). The same measure for `COc1nc(Oc2ccc(=O)n(C)n2)nc(N(C)C)n1`: -16.1% (inactive).

As for `CCOC(=O)C1CCc2nc3ccccc3c(=O)n21` (configuration not stated), the inhibition was 3.3% (inactive). The same measure for `COc1ccc(N(CC(=O)NC(C)(C)C)C(=O)c2ccco2)cc1`: 9.6% (inactive). The same measure for `CN1CCN(c2ccc([N+](=O)[O-])c(Sc3nc4ccccc4[nH]3)c2)CC1`: 52.2% (active). The same measure for `CSC1=N/C(=C\c2ccc3c(c2)OCO3)C(=O)S1`: 1.7% (inactive); for `CCC(C)NC(=O)c1c(N)n(/N=C/c2cccs2)c2nc3ccccc3nc12` (configuration not stated): 17.2% (inactive). Regarding `Cc1nnc(NCCO)c2ccccc12`, the inhibition was -5.4% (inactive). As to `CCOC(=O)c1[nH]c2ccccc2c1N=C(C)N(CC)CC`, the inhibition is -6.5% (inactive).

With `O=C(CSc1nnc(-c2ccco2)n1-c1ccccc1)NCCc1ccccc1`, the inhibition was 30.9% (inactive).

With `CCOc1ccccc1NC(=O)Nc1cc(OC)ccc1OC`, the inhibition was 4.9% (inactive).

`O=c1[nH][nH]c(C(F)(F)F)c1C=NCc1ccccc1Cl`: the inhibition is 55.5% (active).

As for `Cc1cccn2c(=O)c(/C=C3\SC(=S)N(CC(C)C)C3=O)c(NCCCOC(C)C)nc12`, the inhibition is 27% (inactive). The same measure for `CCOc1ccc2cc(C#N)c(SCC(=O)OC)nc2c1`: 21.4% (inactive); for `Cc1cc(=O)oc2cc(OCC3CC(c4ccccc4Cl)=NO3)ccc12` (configuration not stated): 65.7% (active). The figure for `COc1ccc(-n2nnc3c(=O)n(CC(=O)OCc4ccccc4)cnc32)cc1` is -16% (inactive). The same measure for `COc1cc2cc(CN(CCN3CCCC3)C(=O)Nc3ccccc3Cl)c(=O)[nH]c2cc1OC`: 15% (inactive); for `O=C(CSCc1ccccc1Cl)NNC(=O)c1ccccc1`: -1.6% (inactive); for `Cc1cc(C)c(C#N)c(SCc2ccccc2C(=O)O)n1`: 9.5% (inactive). For the compound `Cc1cccc(C(=O)Nc2ccc(CC(=O)O)cc2)c1`, the inhibition was -10.9% (inactive). Regarding `O=C(NCC(F)(F)F)Nc1nnc(C(F)(F)F)s1`, the inhibition is -13.1% (inactive). Turning to `O=C(NCc1ccccn1)Nc1ccc(F)cc1`, the inhibition was 2.9% (inactive). The figure for `CCNC(=S)Nc1cccc(Cl)c1C` is 16% (inactive).

In the case of `COc1ccc(C2CC(=O)n3c(nc4ccccc43)S2)cc1OC` (configuration not stated), the inhibition is 14.4% (inactive). The same measure for `COc1ccc(C(C(O)C(=O)c2c[nH]c3ccccc23)N2CCN(c3ccccc3)CC2)cc1` (configuration not stated): 26.9% (inactive); for `CCOc1ccc2nc(N3CCCN(C(=O)Nc4ccccc4C)CC3)c(C#N)cc2c1`: 98.1% (active).

With `CCc1nnc(NC(=O)c2ccc(S(=O)(=O)NC3CCCCC3)cc2)s1`, the inhibition was 20.2% (inactive). The same measure for `CN(C(=O)COc1nnc(-c2cccs2)c(-c2cccs2)n1)c1ccccc1`: 89.6% (active); for `CSc1cc(C)n(-c2ccccc2C)c(=S)c1C(C)=O`: 14.1% (inactive); for `Cn1c(=O)oc2cc(S(=O)(=O)N3CCC(C(=O)Nc4ccc(OC(F)(F)F)cc4)CC3)ccc21`: -62.7% (inactive). The same measure for `Nc1nc(SCCOc2ccccc2)n[nH]1`: -8.6% (inactive); for `CCOC(=O)C1=C(CC)Nc2ccccc2N=C1NC(=O)c1cccc(S(=O)(=O)N2CCCC2)c1`: 90.2% (active). The same measure for `Cc1cccc(NC(=O)Cn2cc(C(=O)c3ccco3)c3ccccc32)c1`: 27.3% (inactive); for `O=C(CSc1nnc(-c2ccco2)n1Cc1ccccc1)NC(=O)NCc1ccco1`: 29.5% (inactive).

For orientation: inhibition means the change of the read-out against control, counted positive when it falls.
